In PubChem BioAssay AID720708 (National Center for Advancing Translational Sciences (NCATS), 2013):
Out of some 360,000 compounds screened, about 660 (0.18%) were called active. About 2% were inconclusive and are not listed. The list comes from a sample in which actives are over-represented; it also holds similar structures and randomly drawn compounds. Unmarked numbers belong to inactive results. Calls follow the shape of the dose curve; as a rule, active = well fitted inhibition curve with a large enough effect; inconclusive = small, poorly fitted or top-dose-only effect; inactive = no such curve, though single readings can be large or run the other way.

Each compound was assayed against Rap guanine nucleotide exchange factor 4 (Homo sapiens) (UniProt Q8WZA2) (assay: qHTS for Antagonist of cAMP-regulated guanine nucleotide exchange factor 2 (EPAC2): primary screen). Conditions: EPAC2 GEF exchange of Rap1B-BODIPY-GDP, fluorescence; series mostly up to 114 µM; activity, negative = inhibition: at the top concentration.
Rap guanine nucleotide exchange factor 4 (Homo sapiens), sequence (Q8WZA2 whole entry, looked up): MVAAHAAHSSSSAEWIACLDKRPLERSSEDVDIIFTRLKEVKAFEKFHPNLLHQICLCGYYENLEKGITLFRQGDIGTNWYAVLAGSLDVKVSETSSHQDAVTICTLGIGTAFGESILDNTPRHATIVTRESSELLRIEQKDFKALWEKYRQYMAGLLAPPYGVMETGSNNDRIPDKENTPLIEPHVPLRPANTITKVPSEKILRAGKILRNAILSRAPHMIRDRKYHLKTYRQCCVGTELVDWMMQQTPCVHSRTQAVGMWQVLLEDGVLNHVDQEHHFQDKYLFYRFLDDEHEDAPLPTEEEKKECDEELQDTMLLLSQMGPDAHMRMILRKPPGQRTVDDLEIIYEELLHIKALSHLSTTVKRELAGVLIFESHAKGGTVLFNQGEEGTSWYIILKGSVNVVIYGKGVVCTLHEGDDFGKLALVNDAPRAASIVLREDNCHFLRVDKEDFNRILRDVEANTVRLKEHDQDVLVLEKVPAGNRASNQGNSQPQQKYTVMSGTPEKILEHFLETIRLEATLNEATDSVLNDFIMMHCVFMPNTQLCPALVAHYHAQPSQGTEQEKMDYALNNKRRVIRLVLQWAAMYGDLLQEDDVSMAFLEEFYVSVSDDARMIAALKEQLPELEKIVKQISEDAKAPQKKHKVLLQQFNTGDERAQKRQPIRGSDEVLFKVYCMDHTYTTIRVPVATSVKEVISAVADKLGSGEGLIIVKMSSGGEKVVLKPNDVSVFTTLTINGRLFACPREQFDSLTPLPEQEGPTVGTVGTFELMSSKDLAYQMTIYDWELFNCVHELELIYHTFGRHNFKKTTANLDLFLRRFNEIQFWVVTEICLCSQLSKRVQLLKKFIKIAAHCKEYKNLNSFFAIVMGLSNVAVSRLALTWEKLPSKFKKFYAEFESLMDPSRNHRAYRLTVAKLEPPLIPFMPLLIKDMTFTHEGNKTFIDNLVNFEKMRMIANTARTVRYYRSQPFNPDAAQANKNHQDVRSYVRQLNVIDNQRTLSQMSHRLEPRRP
Source text: In multi-cellular eukaryotic organisms, the effects of cAMP are transduced by two ubiquitously-expressed intracellular cAMP receptors, the classic protein kinase A/cAMP-dependent protein kinase (PKA/cAPK) and the more recently discovered exchange protein directly activated by cAMP/cAMP-regulated guanine nucleotide exchange factor (EPAC/cAMP-GEF). Both PKA and EPAC are ubiquitously expressed in all tissues, and an increase in intracellular cAMP levels will lead to the activation of both PKA and EPAC. Therefore, careful dissections of the individual role and relative contribution of EPAC and PKA within the overall cAMP signaling in various model systems are critical for further elucidating the mechanism of cAMP signaling. To date no EPAC-specific antagonists and agonist, as well as isoform-specific agonists have been reported, and developing EPAC-specific pharmacological probes to determine the physiological functions that EPAC play in the overall cAMP-mediated signaling remains a major challenge within the research field. Furthermore, identified regulators of EPAC may lead to new mechanism-based therapeutic strategies specifically targeting the EPAC / cAMP-signaling components as EPAC has been implicated to play important roles in major human pathological conditions such as diabetes, heart disease, and cancer.
This qHTS will be used to screen the Molecular Libraries Small Molecule Repository (MLSMR) as a concentration-titration series using the NCGC unique quantitative screening (qHTS) platform to find inhibitors for EPAC2. In addition, this assay will also be used as a counterscreen for the EPAC1 qHTS. This fluorescent based assay is developed and validated for EPAC2 that measures exchange using EPAC effector Rap1 complex with BODIPY-GDP, a GDP analog with a tethered fluorophores. Inhibitors are identified by monitoring the change in fluorescence signal as the exchanged free BODIPY-GDP has a reduced fluorescence compared to Rap1-bound BODIPY-GDP. Decrease in signal (inhibition) is the desired outcome for the EPAC2 antagonist while no activity in this assay is desired for the EPAC1 antagonist counterscreen.
NIH Chemical Genomics Center [NCGC]
NIH Molecular Libraries Probe Centers Network [MLPCN]
Assay Submitter (PI): Xiaodong Cheng, The University of Texas, Medical Branch
Briefly, three uL of reagents (100 nM EPAC2, 250 nM RAP1B-BODIPY-GDP, 50 uM GDP) were dispensed into a 1536-well Greiner black solid-bottom medium binding assay plate. Controls and test compounds (23 nL) were transferred to the plate via a Kalypsys pin tool equipped with a 1536-pin array. The plates were centrifuged at 1,000 rpm for 15 seconds followed by 5 minute incubation at room temperature. The assay plates were read at 5 minute intervals for 30 minutes in the ViewLux plate reader using 480nm excitation and 540nm emission filters. The results were normalized to the agonist positive control ATA and DMSO.
% is scaled to controls: 0 for no effect and ±100 for the full control effect; potency is read from the fitted curve at half-maximal effect.
Also: nearly all actives have a fitted effect of over 45% in size.

Row | SMILES | Potency | activity, negative = inhibition
1 | Cn1c(O)c(C(=Nc2ccc(F)cc2)c2ccccc2)c(=O)n(C)c1=O |  | 13.4%
2 | Cc1ccc(-n2c(O)c(C=NCC3CCCO3)c(=O)[nH]c2=O)c(C)c1 (stereo not given) |  | -6.22%
3 | Oc1cc2c(cc1CN1CCN(c3ccccc3)CC1)OCO2 |  | 1.4%
4 | CCOP(=O)(OCC)C(NC(=O)c1ccc(OC)cc1)C(Cl)(Cl)Cl (stereo not given) |  | 2.33%
5 | C[C@]12CC[C@H](O)C[C@H]1CC[C@@H]1C2CC[C@]2(C)[C@@H](C3=CC(=O)OC3)[C@@H](O)C[C@]12O (stereo not given in full) |  | -0.19%
6 | ClC(Cl)(Cl)c1ccccc1 |  | -7.81%
7 | CCOP(=O)(OCC)C(NC(=O)c1ccc(C)cc1)C(Cl)(Cl)Cl (stereo not given) |  | 8.74%
8 | CC(=O)N(C1=NCCCS1)c1ccccc1F |  | 9.69%
9 | CCCC[N+]1(C)C2CC(OC(=O)C(CO)c3ccccc3)CC1C1OC12 (stereo not given) |  | -8.66%
10 | COC(=O)C(c1ccccc1)N1CCCCCC1 (stereo not given) |  | 12.7%
11 | O=C(NC(c1ccc(Cl)cc1)P(=O)(Oc1ccccc1)Oc1ccccc1)OCc1ccccc1 (stereo not given) |  | 16.5%
12 | COC(=O)N1C(c2ccccc2)C1c1ccccc1 (stereo not given) | 31.6 µM (active) | 
13 | CCOP(=O)(OCC)C(Cc1ccccc1)N=C(c1ccccc1)c1ccccc1 (stereo not given) | 35.5 µM (active) | 
14 | CCOC(=O)[C@]12Cc3ccccc3[C@H]1N(C1CCCCC1)C(=O)c1cc(OC)ccc12 | 3.16 µM (active) | 
15 | O=C(CN1CCCCC1)Nc1ccc(Br)cc1C(=O)c1ccccc1Cl |  | -0.013%
16 | O=C(OCCN1CCOCC1)C1(c2ccccc2)CCCC1 |  | -2.62%
17 | CC(c1ccccc1)(c1ccccc1)c1ccncc1 | 35.5 µM (active) | 
18 | COC(=O)C1=C(c2cc3ccccc3s2)C[C@@H]2CC[C@H]1N2C(=O)NCc1cccc2ccccc12 |  | -8.1%
19 | CC1=CC(=Cc2sc3ccccc3[n+]2C)C=C(C)O1 |  | 3.92%
20 | CN(c1ccccc1)c1ccc([N+](=O)[O-])c2nonc12 |  | -14.7%
